Results on seven molecules are retold here after PubChem BioAssay (Tox21).

Experiment [1] can be described thus: qHTS assay for small molecule agonists of the p53 signaling pathway (AID 651631; calls by dose curve; note: nearly all actives have a fitted effect of over 15% in size). In short, it runs like this:
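p53RE-bla HCT-116 cells; compounds 16 h, 37 °C; LiveBLAzer B/G FRET substrate 2 h RT; fluorescence intensity read-out, qHTS format.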
On the technique in general: Quantitative high-throughput screening tests each substance at several concentrations.

Experiment [2] can be described thus: qHTS assay for small molecules that induce genotoxicity in human embryonic kidney cells expressing luciferase-tagged ATAD5 (AID 651632). Note: nearly all actives have a fitted effect of over 15% in size. In short, it runs like this:
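HEK293T cells carrying luciferase-tagged ATAD5 were given compound or DMSO vehicle and incubated 16 hr at 37C, 5% CO2. Luciferase activity was read after 30 min at room temperature with Amplite; a rise signals genotoxic stress.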

The nature of experiment [3]: qHTS assay for small molecule agonists of the p53 signaling pathway - cell viability (AID 651633; calls by dose curve;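 note: p53RE-bla HCT reporter cells with a stable beta-lactamase p53 reporter; series mostly up to about 83 µM; nearly all actives have a fitted effect of over 30% in size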). In short, it runs like this:
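p53RE-bla cells, seeded at 4,000 per well and rested 5 h at 37 C/5% CO2, received compounds in DMSO for 16 h at 37 C. CellTiter-Glo was then added, and luminescence was read after 30 min at room temperature to gauge cytotoxicity.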

Experiment [4] can be described thus: qHTS assay for small molecules that induce genotoxicity in human embryonic kidney cells expressing luciferase-tagged ATAD5 - cell viability (AID 651634; calls by dose curve; note: nearly all actives have a fitted effect of over 25% in size). In short, it runs like this: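 HEK293T cells carrying luciferase-tagged ATAD5, 2,000 cells/well, exposed to compound for 15.5 hr at 37C. Viability read as live-cell protease activity by CellTiter-Fluor fluorescence after 30 min at 37C.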

Experiment [5] can be described thus: qHTS assay for small molecule disruptors of the mitochondrial membrane potential - cell viability (AID 720634; calls by dose curve;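 note: human HepG2 liver cancer cells; series mostly up to about 83 µM; nearly all actives have a fitted effect of over 20% in size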). In short, it runs like this:
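HepG2 cells, 2,000 per well, attached overnight, then treated 1 hr at 37 C, 5% CO2. Viability read as ATP by CellTiter-Glo luminescence after 30 min at room temperature. Read in the same wells as the m-MPI membrane-potential dye assay.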

A short description of experiment [6]: qHTS assay for small molecule disruptors of the mitochondrial membrane potential (AID 720635). Note: potency is the fitted concentration of half-maximal effect. In short, it runs like this:
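HepG2 cells (2,000/well) attached overnight at 37C, then took compound for 1 hr at 37C, 5% CO2. Mito-MPS dye was added for 30 min; fluorescence was read at 490/535 nm (monomers) and 540/590 nm (aggregates).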

A short description of experiment [7]: qHTS assay to test for compound auto fluorescence at 590 nm (red) in HepG2 cells (AID 720674). In short, it runs like this:
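Rose Bengal sodium served as the red fluorophore standard. HepG2 monolayers (overnight attachment, MEM with 10% FBS) were exposed to test compounds for 1 hr at 37 C and read at Ex 540/Em 590 nm.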

Experiment [8] is described as follows: qHTS assay to test for compound auto fluorescence at 535 nm (green) in HepG2 cells (AID 720675).
The nature of experiment [9]: qHTS assay to test for compound auto fluorescence at 460 nm (blue) in HEK293 cells (AID 720678). In short, it runs like this: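 HEK293 cells (2,000 per well, medium with 10% dialyzed FBS) attached for 4-5 hr at 37C, then received compound and stood overnight at 37C, 5% CO2. Blue fluorescence was read at Ex/Em 405/460 nm and expressed relative to triamterene.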
The nature of experiment [10]: qHTS assay to test for compound auto fluorescence at 590 nm (red) in HEK293 cells (AID 720679). In short, it runs like this: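 HEK293 cells (2,000/well, medium with 10% dialyzed FBS) attached for 4-5 hr at 37C, received 23 nL compound and were incubated overnight at 37C, 5% CO2. Red fluorescence was then read at 540/590nm Ex/Em, referenced to Rose Bengal sodium.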
Experiment [11] in a line: qHTS assay to test for compound auto fluorescence at 535 nm (green) in HEK293 cells (AID 720680).
A short description of experiment [12]: qHTS assay to test for compound auto fluorescence at 460 nm (blue) in HEK293 cell free culture (AID 720681). In short, it runs like this:
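Test compounds were pinned into cell-free culture medium (DMEM with 10% FBS) and fluorescence was read directly at Ex/Em 405/460 nm. Signals were expressed as fluorescence equivalents of triamterene, with DMSO vehicle as control.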

A short description of experiment [13]: qHTS assay to test for compound auto fluorescence at 590 nm (red) in HEK293 cell free culture (AID 720683). In short, it runs like this: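 Tox21 10K library compounds were pinned into cell-free DMEM with 10% FBS and fluorescence was read at excitation 540 nm. Activity is expressed as Rose Bengal sodium equivalency.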
Experiment [14] can be described thus: qHTS assay to test for compound auto fluorescence at 590 nm (red) in HepG2 cell free culture (AID 720684). In short, it runs like this:
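Red fluorescence (540 nm excitation, 590 nm emission) was measured after compound transfer into cell-free MEM supplemented with 10% FBS. Values are equivalencies against Rose Bengal sodium.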

Experiment [15] in a line: qHTS assay to test for compound auto fluorescence at 460 nm (blue) in HepG2 cell free culture (AID 720685). In short, it runs like this: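 Compound (23 nL) or DMSO pinned into cell-free MEM with 10% FBS; blue fluorescence read at 405/460 nm excitation/emission, expressed as auto-fluorescence equivalency to triamterene.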
Experiment [16] is described as follows: qHTS assay to test for compound auto fluorescence at 535 nm (green) in HepG2 cell free culture (AID 720686).
Experiment [17] can be described thus: qHTS assay to test for compound auto fluorescence at 460 nm (blue) in HepG2 cells (AID 720687). In short, it runs like this:
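Cells (2,000/well in MEM with 10% FBS) attached overnight at 37 C, then were exposed to compound or DMSO for 1 hr at 37 C, 5% CO2. Fluorescence read at Ex/Em 405/460 nm, expressed as triamterene-equivalent signal.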

In experiment [18] the target is Glucocorticoid receptor (Homo sapiens) (UniProt P04150). Description: qHTS assay to identify small molecule agonists of the glucocorticoid receptor (GR) signaling pathway (AID 720691; active = well fitted activation curve with a large enough effect in the signal ratio in the repeat runs, not every such curve was filed as active; the % refers to the signal ratio). In short, it runs like this:
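GR-bla HeLa cells carrying a GRE-driven beta-lactamase reporter, exposed to compounds for 18 h at 37 C. Reporter activation read as fluorescence after 2 h with LiveBLAzer B/G FRET substrate at room temperature.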

The target is the same in experiment [19]. Description: qHTS assay to identify small molecule antagonists of the glucocorticoid receptor (GR) signaling pathway (AID 720692; active = well fitted inhibition curve with a large enough effect in the signal ratio in the repeat runs, not every such curve was filed as active; the % refers to the signal ratio). In short, it runs like this: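 GR-bla HeLa cells carrying a GRE-driven beta-lactamase reporter received compound after 4 h plating, then dexamethasone (5 nM final). After 18 h at 37C, the FRET substrate was loaded for 2 h at room temperature and fluorescence read.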

Experiment [20] in a line: qHTS assay to test for compound auto fluorescence at 535 nm (green) in HEK293 cell free culture (AID 720682). In short, it runs like this: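 Cell-free medium (DMEM, 10% FBS) receives compound or DMSO by pintool. Plate read directly at Ex 485/Em 535 nm. Signal converted to fluorescein equivalency.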

Where “and” joins values, the source holds several entries; their conditions need not be identical. Equal values may be shown once. Results filed as inconclusive are left out. Calls of active or inactive are those of the source. Unless noted, calls come from the whole dose curve; as a rule, active = well fitted curve in the direction sought with a large enough effect in the repeat runs; inconclusive = weak or mixed curves; inactive = no such curve, though single readings can be large; an effect the other way counts as inactive or inconclusive.

Chain of Glucocorticoid receptor (Homo sapiens) (P04150 whole entry, looked up): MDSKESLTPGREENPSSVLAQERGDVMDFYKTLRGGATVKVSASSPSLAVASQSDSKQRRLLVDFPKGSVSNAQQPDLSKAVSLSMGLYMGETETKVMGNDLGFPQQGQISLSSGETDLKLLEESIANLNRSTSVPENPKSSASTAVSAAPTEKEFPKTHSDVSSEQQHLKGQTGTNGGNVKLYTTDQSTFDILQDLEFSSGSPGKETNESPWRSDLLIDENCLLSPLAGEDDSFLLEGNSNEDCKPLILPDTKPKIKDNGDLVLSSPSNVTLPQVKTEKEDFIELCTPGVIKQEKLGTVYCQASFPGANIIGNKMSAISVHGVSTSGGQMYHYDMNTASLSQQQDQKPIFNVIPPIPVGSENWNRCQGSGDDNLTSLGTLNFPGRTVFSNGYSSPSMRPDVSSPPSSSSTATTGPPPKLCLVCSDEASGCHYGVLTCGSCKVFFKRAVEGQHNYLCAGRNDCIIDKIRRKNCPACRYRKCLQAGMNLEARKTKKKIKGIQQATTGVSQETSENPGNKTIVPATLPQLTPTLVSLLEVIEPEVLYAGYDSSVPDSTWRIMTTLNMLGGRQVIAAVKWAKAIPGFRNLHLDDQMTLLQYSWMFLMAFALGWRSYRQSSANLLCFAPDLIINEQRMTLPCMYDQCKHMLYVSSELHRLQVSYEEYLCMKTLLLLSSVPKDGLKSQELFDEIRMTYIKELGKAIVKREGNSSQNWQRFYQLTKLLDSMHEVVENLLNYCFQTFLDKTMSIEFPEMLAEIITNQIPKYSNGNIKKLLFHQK

Take `CCCCC(CC)COP(=O)(OCC(CC)CCCC)OCC(CC)CCCC` (configuration not stated): the Potency result in experiment [1], in experiment [2], in experiment [3], in [4], in [5] and in experiment [6] was “inactive” each time. Also, the Potency entry in [7], in experiment [8], in experiment [10], in experiment [11], in experiment [13] and in experiment [14] was “inactive” in each case. The Potency entry in [16], in experiment [18] and in experiment [19] was “inactive” in each case. Also, the molecule was classed as inactive in experiment [9], in [12], in experiment [15] and in experiment [17].

With `CCC(C)OC(=O)c1ccc(O)cc1` (configuration not stated), the Potency result in [1], in [2], in experiment [3], in experiment [4], in [7] and in experiment [8] was “inactive” in each case. Further, the Potency result in [10], in [11], in experiment [20], in experiment [13], in [14] and in experiment [16] was “inactive” in each case. Also, the Potency result in experiment [18] and in experiment [19] was “inactive” throughout. In addition, the Potency in [6] is 24.5 µM (active) and 17.2 µM (active). For the same molecule, the molecule was called inactive in experiment [9], in [12], in experiment [15] and in [17].

In the case of `OC1CCCCCCCCCCC1`, the Potency result in [1], in [2], in experiment [3], in [4], in experiment [5] and in [7] was “inactive” each time. The Potency entry in experiment [8], in experiment [10], in experiment [11], in experiment [20], in [13] and in [14] was “inactive” in each case. The Potency entry in experiment [16], in [18] and in experiment [19] was “inactive” throughout. Besides, the Potency in experiment [6] is 55 µM (active) and 54.5 µM (active). The call in experiment [9], in experiment [12], in [15] and in [17] was inactive.

`C=C(C)C(=O)OCCOC(=O)C(=C)C`: the Potency result in experiment [1], in [2], in [3], in experiment [4], in experiment [5] and in experiment [6] was “inactive” throughout. Besides, the Potency result in [7], in experiment [8], in [10], in [11], in experiment [20] and in experiment [13] was “inactive” throughout. Also, the Potency result in experiment [14], in experiment [16], in experiment [18] and in experiment [19] was “inactive” throughout. The molecule was called inactive in experiment [9], in [12], in [15] and in [17].

Turning to `COC(=O)c1ccccc1`, the Potency entry in experiment [1], in experiment [2], in experiment [3], in experiment [4], in experiment [5] and in experiment [6] was “inactive” each time. Moreover, the Potency entry in experiment [7], in experiment [8], in experiment [10], in experiment [11], in experiment [13] and in [14] was “inactive” in each case. For the same molecule, in [16], the Potency result is “inactive”. The molecule was called inactive in experiment [9], in experiment [12], in experiment [15] and in [17].

For the molecule `CC(=O)CC/C=C(\C)CCC=C(C)C`, the Potency entry in experiment [1], in experiment [2], in [3], in [4], in [5] and in experiment [6] was “inactive” each time. Further, the Potency entry in [7], in experiment [8], in experiment [10], in experiment [11], in experiment [20] and in [13] was “inactive” throughout. Further, the Potency entry in experiment [14] and in experiment [16] was “inactive” throughout. Besides, the outcome in [9], in experiment [12] and in experiment [15] was inactive.

`CN(C)CCN(Cc1cccs1)c1ccccn1`: the Potency entry in experiment [1], in experiment [2], in experiment [3], in experiment [4], in experiment [5] and in [6] was “inactive” in each case. Moreover, the Potency entry in experiment [7], in experiment [8], in [10], in experiment [11], in experiment [20] and in [13] was “inactive” in each case. In addition, the Potency entry in [14], in [16], in [18] and in [19] was “inactive” throughout. Also, the call in experiment [9], in [12], in experiment [15] and in experiment [17] was inactive.
